Experimental findings from PubChem BioAssay (EPA / NIEHS) are described below.

The source made the active and inactive calls. How the source made its calls: active means hit-call score of the fitted dose curve at least 0.9, where 1 is the maximum; inactive means score below 0.9.

Read-out in the assay: Glutathione S-transferase M3 (GSTM3), GSTM3 (gene 2947)
In words: LTEA_HepaRG_GSTM3: Life Technologies and Expression Analysis (LTEA) Assay for Glutathione S-transferase M3 (GSTM3) using HepaRG (AID 2283501). The settings on record: mRNA level, 48 h; actives raise or lower the signal. The procedure: LTEA_HepaRG is a cell based, multiplexed-readout assay that uses HepaRG, a human liver cell line, with measurements taken at 48 hours after chemical dosing on a 96-well plate.LTEA_HepaRG_GSTM3 is one of 102 assay component(s) measured in the LTEA HepaRG cell culture assay. It is a marker of Oxidative Stress.Data from the assay component LTEA_HepaRG_GSTM3 was analyzed into 1 endpoint. This assay endpoint, LTEA_HepaRG_GSTM3, was analyzed with bidirectional fitting relative to DMSO as the negative control and baseline of activity. Using a type of inducible reporter, measures of mRNA induction for gain or loss-of-signal activity can be used to understand regulation of transcription factor activity. To generalize the intended target to other relatable targets, this assay endpoint is annotated to the transferase intended target family, where the subfamily is alkyl and aryl transferase.
A total of 1060 chemcials from the ToxCast library were tested in eight-point concentration-response experiments. Cell culture and cytotoxicity assays were conducted at Thermo Fisher Scientific's Custom Services facility (Madison, WI). A single lot of human HepaRG cells (Thermo Fisher Scientific, Frederick, MD) was used for the cell culture experiments. 96-well format collagen type I coated plates of human HepaRG cells were prepared using established methods. Briefly, cryopreserved HepaRG cells were thawed, plated at a density of approximately 100,000 cells/well in HepaRG Thaw, Plate, and General Purpose media (HPRG770, Thermo Fisher Scientific), and incubated for 48 hours. 0.5% DMSO was selected as vehicle control to balance the requisite need of DMSO in HepaRG cultures to maintain differentiation (for example, baseline metabolism, proportions of hepatocytes vs. cholangiocytes), while enabling further hepatic receptor pathway activation (for example, PXR and CAR) in response to chemical exposure. 48 hours after plating, the culture medium was replaced with HepaRG Serum-Free Incudtion Media. Cells were exposed to each test chemical in duplicate and maintained in CO2 incubators for another 48 hours. Chemical plates were thawed to room temperature and 200x concentrations of treatment groups were prepared. 8-point conentration-reponse curves were made with the highest exposure at 100 uM, followed by half-log dilutions, all in 0.5% DMSO. Each test plate contained variouse controls, induction positive controls (1mM phenobarbital), cytotoxicity positive controls ([…] aflatoxin B1), vehicle controls (0.5% DMSO), and total lysis controls (0.5% DMSO). Cell morphology images were taken using an Essen IncuCyte FLR automated microscope, with six 96-well plates imaged in about 24 minutes. Images were captured and exported and JPEG files. Spent culture media was transfered to black-well plates for the LDH assay, and remaining media was sorted at -80 C for later use. Cells were treated with RLT buffer and frozen until shipped for gene expression analysis. Total RNA was isolated from the cell suspension in 75 uL of Buffer RLT (Qiagen, Germantown, MD 20874) by Quintiles/Expression Analysis (Durham, NC) using a custom isolation procedure. Total RNA from each plate well was transferred to a preamplification plate. Fluidigm's 96.96 Dynamic ArrayTM (Fluidigm, Amsterdam, the Netherlands) technology was used for gene expression analyses by quantitative reverse transcription polymerase chain reaction (qRT-PCR, performed by Quintiles/Expression Analysis, Durham, NC)89. Standard TaqManTM Assays (Applied Biosystems/ThermoFisher Scientific, Foster City, CA) were used to assess the expression of 93 genes selected based on their selectivity and sensitivity to important hepatic receptors known to be modulated by environmental chemicals; importance in human hepatocyte functionality; and hepatotoxicity. […]
On to `CCNc1nc(NC(C)C)nc(SC)n1`, for which the call was inactive.

In the case of `c1cc2ccc3cccc4ccc(c1)c2c34`, the result was inactive.

On to `CCOCCOC(C)=O`, for which the result was inactive.

`CN(C)c1nc(=O)n(C2CCCCC2)c(=O)n1C`: the outcome was inactive.

For the molecule `O=C(N[C@H]1CN2CCC1CC2)c1cc2ccoc2cn1`, the molecule was classed as inactive.

Regarding `ClC1=C(Cl)[C@]2(Cl)[C@@H]3[C@H]4C[C@H]([C@@H]5O[C@H]45)[C@@H]3[C@@]1(Cl)C2(Cl)Cl`, the molecule was classed as inactive.

Turning to `Oc1c(Cl)c(Cl)c(Cl)c(Cl)c1Cl`, the AC50 was 4.88 µM (active).

For the molecule `CC(C)(c1ccccc1)c1ccc(O)cc1`, the call was inactive.

Turning to `Cc1cc2c3c(c1)C(c1ccccc1)=N[C@@H](NC(=O)c1ccncc1)C(=O)N3CC2`, the call was inactive.

As for `c1ccc(-c2ccccc2)cc1`, the call was inactive.

On to `C[C@]12CCC(=O)C=C1CC[C@@H]1[C@@H]2CC[C@]2(C)C(=O)CC[C@@H]12`, for which the outcome was inactive.

Take `Oc1ccc(C(c2ccc(O)cc2)(C(F)(F)F)C(F)(F)F)cc1`: the molecule was classed as inactive.

Regarding `CCC(C)(c1ccc(O)cc1)c1ccc(O)cc1`, the molecule was called inactive.

`CC(C)(O)C(=O)Nc1ccc([N+](=O)[O-])c(C(F)(F)F)c1`: the result was inactive.

Turning to `Cc1cc(-c2ccc(N)c(C)c2)ccc1N`, the molecule was called inactive.

Take `CCCCCCOC(=O)c1ccccc1C(=O)OCCCCCC`: the molecule was called inactive.

For the molecule `C=CC(N)=O`, the molecule was classed as inactive.

For the molecule `COc1ccc(O)c(C(C)(C)C)c1`, the outcome was inactive.

For `C[C@]12CCC(=O)C=C1CC[C@@H]1[C@@H]2CC[C@@]2(C)[C@H]1CC[C@]2(C)O`, the result was inactive.

On to `CC#Cc1cc(C)nc(Nc2ccccc2)n1`, for which the AC50 is 14.5 µM (active).

Take `Clc1ccc(C(c2ccccc2Cl)C(Cl)(Cl)Cl)cc1` (stereo not given): the result was inactive.

Turning to `C=CC(=O)NCNC(=O)C=C`, the result was inactive.

For the molecule `CCCCCCCCCC[N+](C)(C)CCCCCCCCCC`, the result was inactive.

With `ClC(Cl)=C(c1ccc(Cl)cc1)c1ccc(Cl)cc1`, the molecule was classed as inactive.

Regarding `CCCCCCCCCc1ccc(O)cc1`, the molecule was called inactive.

Regarding `O=C(NC(=O)c1c(F)cccc1F)Nc1cc(Cl)c(OC(F)(F)C(F)F)c(Cl)c1`, the result was inactive.

As to `O=C(O)C(F)(F)C(F)(F)C(F)(F)C(F)(F)C(F)(F)C(F)(F)C(F)(F)C(F)(F)F`, the result was inactive.

Consider `C1CC2OC2CC1C1CO1` (stereo not given), for which the molecule was called inactive.

In the case of `CN(C)CCO`, the result was inactive.

For `CCC(C)c1cc([N+](=O)[O-])cc([N+](=O)[O-])c1O` (stereo not given), the half-maximal activity concentration (AC50) was 4.16 µM (active).

With `Cc1cc(O)ccc1Cl`, the call was inactive.

In the case of `CCOC(=O)C(O)(c1ccc(Cl)cc1)c1ccc(Cl)cc1`, the molecule was classed as inactive.

Take `CO/C=C(/C(=O)OC)c1ccccc1COc1cccc(C(F)(F)F)n1`: the AC50 is 50 µM (active).

In the case of `NS(=O)(=O)C(F)(F)C(F)(F)C(F)(F)C(F)(F)C(F)(F)C(F)(F)C(F)(F)C(F)(F)F`, the call was inactive.

Consider `CCCCCCCCOC(=O)c1ccccc1C(=O)OCCCCCCCC`, for which the outcome was inactive.

Consider `CC1=C2C[C@H]3[C@@H](CC=C4C[C@@H](O)CC[C@@]43C)[C@@H]2CC[C@]12O[C@@H]1C[C@H](C)CN[C@H]1[C@H]2C`, for which the molecule was classed as inactive.

In the case of `O=C(O)C(F)(F)C(F)(F)C(F)(F)C(F)(F)C(F)(F)F`, the result was inactive.

`O=C(NC(=O)c1cc(F)c(F)cc1Cl)Nc1cc(F)ccc1N1CCC(C(=O)O)CC1`: the molecule was classed as inactive.

For the molecule `ClC1=C(Cl)[C@]2(Cl)[C@@H]3[C@@H]4C[C@@H]([C@H]5O[C@@H]45)[C@@H]3[C@@]1(Cl)C2(Cl)Cl`, the outcome was inactive.

For `CCCN(CCC)N=O`, the outcome was inactive.

For orientation: AC50 means the concentration at which the activity in the assay is half-maximal.
